# Results from ChEMBL document CHEMBL1961873, “Compounds: GSK PKIS; Assays: Nanosyn kinase panel” (2012).
# Legend:
# [1] = biological target: T1, Inhibitor of nuclear factor kappa-B kinase subunit epsilon (Homo sapiens) (UniProt Q14164); conditions: at 1 µM;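 note: reported values are averaged percent inhibition figures against human IKKε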
# T1 sequence (whole entry): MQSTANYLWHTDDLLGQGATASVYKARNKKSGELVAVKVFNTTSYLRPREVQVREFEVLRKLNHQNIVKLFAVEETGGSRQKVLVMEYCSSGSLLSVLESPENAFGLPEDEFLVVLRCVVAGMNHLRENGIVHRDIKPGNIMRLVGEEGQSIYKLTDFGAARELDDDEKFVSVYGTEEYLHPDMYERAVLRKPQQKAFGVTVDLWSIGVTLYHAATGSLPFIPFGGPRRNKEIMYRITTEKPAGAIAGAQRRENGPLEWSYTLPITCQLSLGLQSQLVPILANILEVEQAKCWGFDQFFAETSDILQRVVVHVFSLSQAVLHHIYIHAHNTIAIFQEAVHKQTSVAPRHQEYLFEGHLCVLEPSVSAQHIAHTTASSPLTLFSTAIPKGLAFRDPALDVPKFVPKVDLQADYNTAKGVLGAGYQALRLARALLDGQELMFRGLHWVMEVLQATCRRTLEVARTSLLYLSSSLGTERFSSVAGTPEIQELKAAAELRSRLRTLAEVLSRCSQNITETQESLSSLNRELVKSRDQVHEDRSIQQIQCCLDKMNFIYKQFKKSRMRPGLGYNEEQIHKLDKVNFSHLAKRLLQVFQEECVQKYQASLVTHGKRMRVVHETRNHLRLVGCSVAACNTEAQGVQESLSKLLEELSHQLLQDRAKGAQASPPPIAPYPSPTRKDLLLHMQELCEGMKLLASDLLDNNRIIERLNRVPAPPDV
# [2] = biological target: T2, Serine/threonine-protein kinase Nek1 (Homo sapiens) (UniProt Q96PY6); conditions: at 0.1 µM
# T2 sequence (whole entry): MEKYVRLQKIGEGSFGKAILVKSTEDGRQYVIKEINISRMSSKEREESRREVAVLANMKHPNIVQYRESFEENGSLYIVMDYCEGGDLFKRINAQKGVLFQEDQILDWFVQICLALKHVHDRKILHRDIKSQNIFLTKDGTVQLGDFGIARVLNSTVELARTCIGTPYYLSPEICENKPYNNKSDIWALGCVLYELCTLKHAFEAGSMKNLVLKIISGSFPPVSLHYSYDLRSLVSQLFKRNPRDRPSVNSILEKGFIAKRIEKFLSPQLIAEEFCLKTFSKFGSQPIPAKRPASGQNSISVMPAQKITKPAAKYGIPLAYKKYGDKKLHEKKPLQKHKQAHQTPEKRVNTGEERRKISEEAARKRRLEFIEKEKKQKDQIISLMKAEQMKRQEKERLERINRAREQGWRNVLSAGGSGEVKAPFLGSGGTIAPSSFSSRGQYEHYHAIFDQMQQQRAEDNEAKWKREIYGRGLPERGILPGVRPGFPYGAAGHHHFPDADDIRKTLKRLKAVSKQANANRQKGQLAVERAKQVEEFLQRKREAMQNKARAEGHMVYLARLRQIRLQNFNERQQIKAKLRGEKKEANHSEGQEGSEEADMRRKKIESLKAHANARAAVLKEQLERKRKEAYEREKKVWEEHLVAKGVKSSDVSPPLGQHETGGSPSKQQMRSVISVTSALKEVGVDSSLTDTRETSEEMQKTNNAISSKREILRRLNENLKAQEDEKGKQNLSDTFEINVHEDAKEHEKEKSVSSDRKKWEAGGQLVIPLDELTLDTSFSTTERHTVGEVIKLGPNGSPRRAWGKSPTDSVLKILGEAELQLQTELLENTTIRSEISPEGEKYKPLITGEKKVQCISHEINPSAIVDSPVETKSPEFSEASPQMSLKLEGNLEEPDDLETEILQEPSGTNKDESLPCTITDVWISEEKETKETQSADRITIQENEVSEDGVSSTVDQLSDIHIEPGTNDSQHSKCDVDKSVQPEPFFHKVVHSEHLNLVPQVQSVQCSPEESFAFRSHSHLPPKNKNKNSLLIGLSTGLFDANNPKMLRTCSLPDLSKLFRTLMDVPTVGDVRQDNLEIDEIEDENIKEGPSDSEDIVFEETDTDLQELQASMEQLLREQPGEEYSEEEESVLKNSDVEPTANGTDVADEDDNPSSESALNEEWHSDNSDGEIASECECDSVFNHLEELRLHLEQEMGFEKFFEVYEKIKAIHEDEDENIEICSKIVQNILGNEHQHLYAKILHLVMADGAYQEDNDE
# [3] = biological target: T2, Serine/threonine-protein kinase Nek1 (Homo sapiens); conditions: at 1 µM
# [4] = biological target: T3, Serine/threonine-protein kinase Nek2 (Homo sapiens) (UniProt P51955); conditions: at 0.1 µM
# T3 sequence (whole entry): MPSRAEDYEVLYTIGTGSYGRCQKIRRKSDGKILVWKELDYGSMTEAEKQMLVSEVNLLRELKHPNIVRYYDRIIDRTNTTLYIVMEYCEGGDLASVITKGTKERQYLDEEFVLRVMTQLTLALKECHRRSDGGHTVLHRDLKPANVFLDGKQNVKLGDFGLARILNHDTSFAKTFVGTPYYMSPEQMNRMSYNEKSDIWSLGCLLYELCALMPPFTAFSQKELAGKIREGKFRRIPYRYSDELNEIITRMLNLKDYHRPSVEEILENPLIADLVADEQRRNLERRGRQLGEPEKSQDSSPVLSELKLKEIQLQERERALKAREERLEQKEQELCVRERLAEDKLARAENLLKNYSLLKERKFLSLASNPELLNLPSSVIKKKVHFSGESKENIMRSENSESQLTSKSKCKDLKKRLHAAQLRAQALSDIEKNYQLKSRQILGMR
# [5] = biological target: T3, Serine/threonine-protein kinase Nek2 (Homo sapiens); conditions: at 1 µM
# [6] = biological target: Serine/threonine-protein kinase Nek6 (Homo sapiens) (UniProt Q9HC98); conditions: at 0.1 µM
# Serine/threonine-protein kinase Nek6 (Homo sapiens), sequence (Q9HC98 whole entry): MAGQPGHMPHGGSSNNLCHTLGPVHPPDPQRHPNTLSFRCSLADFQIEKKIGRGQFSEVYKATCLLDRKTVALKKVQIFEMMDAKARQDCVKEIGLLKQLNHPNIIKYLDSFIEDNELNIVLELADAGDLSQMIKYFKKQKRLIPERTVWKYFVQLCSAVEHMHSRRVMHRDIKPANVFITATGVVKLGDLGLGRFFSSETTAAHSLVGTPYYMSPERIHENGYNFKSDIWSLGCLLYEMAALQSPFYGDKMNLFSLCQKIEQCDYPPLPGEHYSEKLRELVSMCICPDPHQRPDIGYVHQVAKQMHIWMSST
# [7] = biological target: Serine/threonine-protein kinase Nek6 (Homo sapiens) (UniProt Q9HC98); conditions: at 1 µM
# [8] = biological target: Serine/threonine-protein kinase Nek7 (Homo sapiens) (UniProt Q8TDX7); conditions: at 0.1 µM
# Serine/threonine-protein kinase Nek7 (Homo sapiens), sequence (Q8TDX7 whole entry, looked up): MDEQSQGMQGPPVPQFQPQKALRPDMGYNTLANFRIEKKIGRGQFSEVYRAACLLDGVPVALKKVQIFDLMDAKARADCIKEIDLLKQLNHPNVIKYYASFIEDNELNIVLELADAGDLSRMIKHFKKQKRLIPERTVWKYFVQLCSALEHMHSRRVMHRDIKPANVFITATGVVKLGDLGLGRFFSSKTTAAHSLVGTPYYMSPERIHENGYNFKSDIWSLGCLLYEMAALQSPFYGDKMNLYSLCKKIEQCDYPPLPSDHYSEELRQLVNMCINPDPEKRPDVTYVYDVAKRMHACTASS
# [9] = biological target: Serine/threonine-protein kinase Nek7 (Homo sapiens) (UniProt Q8TDX7); conditions: at 1 µM
# [10] = biological target: T4, Serine/threonine-protein kinase Nek9 (Homo sapiens) (UniProt Q8TD19); conditions: at 0.1 µM
# T4 sequence (whole entry): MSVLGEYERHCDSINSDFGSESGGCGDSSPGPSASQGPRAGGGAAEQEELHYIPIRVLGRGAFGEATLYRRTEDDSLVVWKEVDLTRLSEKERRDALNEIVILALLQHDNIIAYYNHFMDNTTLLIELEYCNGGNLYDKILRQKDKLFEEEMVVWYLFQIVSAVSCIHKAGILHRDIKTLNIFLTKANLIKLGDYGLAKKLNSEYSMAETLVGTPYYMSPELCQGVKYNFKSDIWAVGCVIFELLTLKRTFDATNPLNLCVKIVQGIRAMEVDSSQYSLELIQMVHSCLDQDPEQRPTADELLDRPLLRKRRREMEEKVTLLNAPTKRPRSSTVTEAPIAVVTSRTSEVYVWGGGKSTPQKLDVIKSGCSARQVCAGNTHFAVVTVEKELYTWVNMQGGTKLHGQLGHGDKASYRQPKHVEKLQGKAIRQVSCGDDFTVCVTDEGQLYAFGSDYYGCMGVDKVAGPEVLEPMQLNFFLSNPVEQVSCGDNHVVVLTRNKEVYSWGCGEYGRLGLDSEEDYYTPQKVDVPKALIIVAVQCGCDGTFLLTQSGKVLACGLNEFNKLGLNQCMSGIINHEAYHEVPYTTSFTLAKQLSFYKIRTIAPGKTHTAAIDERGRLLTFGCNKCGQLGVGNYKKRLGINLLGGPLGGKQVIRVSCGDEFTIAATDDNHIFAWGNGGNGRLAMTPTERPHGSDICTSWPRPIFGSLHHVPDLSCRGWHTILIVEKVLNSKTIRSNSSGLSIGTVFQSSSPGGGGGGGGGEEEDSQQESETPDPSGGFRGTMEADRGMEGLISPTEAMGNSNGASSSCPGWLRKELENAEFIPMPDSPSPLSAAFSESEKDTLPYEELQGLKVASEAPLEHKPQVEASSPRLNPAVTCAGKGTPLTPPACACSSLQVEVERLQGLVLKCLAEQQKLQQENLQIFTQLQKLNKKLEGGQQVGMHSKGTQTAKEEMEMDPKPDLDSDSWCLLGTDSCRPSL
# [11] = biological target: T4, Serine/threonine-protein kinase Nek9 (Homo sapiens); conditions: at 1 µM
# [12] = biological target: Serine/threonine-protein kinase PLK1 (Homo sapiens) (UniProt P53350); conditions: at 0.1 µM
# Serine/threonine-protein kinase PLK1 (Homo sapiens), sequence (P53350 whole entry): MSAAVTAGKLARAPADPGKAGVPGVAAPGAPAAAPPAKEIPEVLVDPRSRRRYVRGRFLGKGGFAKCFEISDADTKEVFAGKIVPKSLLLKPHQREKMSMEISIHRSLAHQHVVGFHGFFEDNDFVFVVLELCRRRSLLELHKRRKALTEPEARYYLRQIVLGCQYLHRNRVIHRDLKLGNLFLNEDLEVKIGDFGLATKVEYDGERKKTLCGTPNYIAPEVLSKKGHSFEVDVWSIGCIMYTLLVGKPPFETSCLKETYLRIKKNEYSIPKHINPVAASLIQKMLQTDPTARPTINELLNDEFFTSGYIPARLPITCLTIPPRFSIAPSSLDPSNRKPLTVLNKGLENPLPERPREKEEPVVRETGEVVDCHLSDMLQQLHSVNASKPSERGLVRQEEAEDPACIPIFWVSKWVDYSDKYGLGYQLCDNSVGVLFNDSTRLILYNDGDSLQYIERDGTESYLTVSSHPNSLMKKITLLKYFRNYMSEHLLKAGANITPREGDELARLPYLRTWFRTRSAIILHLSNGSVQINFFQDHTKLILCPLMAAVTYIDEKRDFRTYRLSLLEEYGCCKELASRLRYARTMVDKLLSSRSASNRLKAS
# [13] = biological target: Serine/threonine-protein kinase PLK1 (Homo sapiens) (UniProt P53350); conditions: at 1 µM
# [14] = biological target: T5, Dual specificity protein kinase TTK (Homo sapiens) (UniProt P33981); conditions: at 0.1 µM
# T5 sequence (whole entry): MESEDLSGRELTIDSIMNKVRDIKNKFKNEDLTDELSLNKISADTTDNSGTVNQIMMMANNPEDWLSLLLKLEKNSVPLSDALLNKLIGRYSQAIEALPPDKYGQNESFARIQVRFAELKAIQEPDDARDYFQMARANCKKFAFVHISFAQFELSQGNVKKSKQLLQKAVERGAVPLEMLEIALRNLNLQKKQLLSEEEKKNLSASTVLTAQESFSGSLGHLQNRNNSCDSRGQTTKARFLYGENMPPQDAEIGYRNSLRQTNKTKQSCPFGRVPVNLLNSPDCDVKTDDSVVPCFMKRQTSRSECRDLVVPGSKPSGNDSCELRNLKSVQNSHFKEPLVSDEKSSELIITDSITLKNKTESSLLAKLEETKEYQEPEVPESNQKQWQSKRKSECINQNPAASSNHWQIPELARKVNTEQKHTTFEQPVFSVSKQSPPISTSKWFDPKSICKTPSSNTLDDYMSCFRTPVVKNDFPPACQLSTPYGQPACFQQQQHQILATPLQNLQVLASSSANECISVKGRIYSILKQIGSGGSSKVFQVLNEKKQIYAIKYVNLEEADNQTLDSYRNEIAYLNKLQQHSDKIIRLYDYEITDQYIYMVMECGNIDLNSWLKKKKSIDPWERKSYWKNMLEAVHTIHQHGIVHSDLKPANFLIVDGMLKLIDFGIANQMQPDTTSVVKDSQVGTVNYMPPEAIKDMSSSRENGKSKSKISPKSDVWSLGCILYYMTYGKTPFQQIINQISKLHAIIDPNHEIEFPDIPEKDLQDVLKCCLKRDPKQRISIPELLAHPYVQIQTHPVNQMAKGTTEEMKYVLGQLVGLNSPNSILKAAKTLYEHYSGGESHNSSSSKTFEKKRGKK
# [15] = tested on: T6, Receptor-type tyrosine-protein kinase FLT3 (Homo sapiens), P36888 [D835Y]; conditions: at 1 µM
# T6 sequence (whole entry): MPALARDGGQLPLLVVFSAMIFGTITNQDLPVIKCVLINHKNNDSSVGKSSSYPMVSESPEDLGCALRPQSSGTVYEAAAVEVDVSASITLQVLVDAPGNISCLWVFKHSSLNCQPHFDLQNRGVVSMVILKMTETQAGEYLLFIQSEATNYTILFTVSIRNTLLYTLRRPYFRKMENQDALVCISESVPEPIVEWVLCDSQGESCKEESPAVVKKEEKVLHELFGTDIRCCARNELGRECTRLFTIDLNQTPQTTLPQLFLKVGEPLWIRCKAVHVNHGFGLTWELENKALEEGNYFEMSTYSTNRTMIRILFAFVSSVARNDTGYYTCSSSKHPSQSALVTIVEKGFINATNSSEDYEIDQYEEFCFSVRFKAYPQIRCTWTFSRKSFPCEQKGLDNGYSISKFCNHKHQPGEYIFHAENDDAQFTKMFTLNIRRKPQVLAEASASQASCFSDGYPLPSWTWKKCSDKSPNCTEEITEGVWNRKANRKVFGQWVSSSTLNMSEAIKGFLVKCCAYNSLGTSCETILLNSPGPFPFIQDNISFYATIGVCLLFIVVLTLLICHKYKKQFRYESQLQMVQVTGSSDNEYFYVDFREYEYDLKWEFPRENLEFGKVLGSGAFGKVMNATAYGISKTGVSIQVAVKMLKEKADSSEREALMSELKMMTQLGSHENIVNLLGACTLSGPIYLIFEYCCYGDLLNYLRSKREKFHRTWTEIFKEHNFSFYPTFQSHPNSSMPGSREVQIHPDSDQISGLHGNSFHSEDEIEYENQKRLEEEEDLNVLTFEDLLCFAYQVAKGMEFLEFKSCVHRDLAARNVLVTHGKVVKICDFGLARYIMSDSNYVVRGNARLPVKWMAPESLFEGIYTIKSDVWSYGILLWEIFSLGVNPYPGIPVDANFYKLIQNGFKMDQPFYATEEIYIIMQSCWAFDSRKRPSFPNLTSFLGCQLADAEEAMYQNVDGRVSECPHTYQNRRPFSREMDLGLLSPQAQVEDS
# [16] = biological target: Vascular endothelial growth factor receptor 3 (Homo sapiens) (UniProt P35916); conditions: at 0.1 µM
# Vascular endothelial growth factor receptor 3 (Homo sapiens), sequence (P35916 whole entry): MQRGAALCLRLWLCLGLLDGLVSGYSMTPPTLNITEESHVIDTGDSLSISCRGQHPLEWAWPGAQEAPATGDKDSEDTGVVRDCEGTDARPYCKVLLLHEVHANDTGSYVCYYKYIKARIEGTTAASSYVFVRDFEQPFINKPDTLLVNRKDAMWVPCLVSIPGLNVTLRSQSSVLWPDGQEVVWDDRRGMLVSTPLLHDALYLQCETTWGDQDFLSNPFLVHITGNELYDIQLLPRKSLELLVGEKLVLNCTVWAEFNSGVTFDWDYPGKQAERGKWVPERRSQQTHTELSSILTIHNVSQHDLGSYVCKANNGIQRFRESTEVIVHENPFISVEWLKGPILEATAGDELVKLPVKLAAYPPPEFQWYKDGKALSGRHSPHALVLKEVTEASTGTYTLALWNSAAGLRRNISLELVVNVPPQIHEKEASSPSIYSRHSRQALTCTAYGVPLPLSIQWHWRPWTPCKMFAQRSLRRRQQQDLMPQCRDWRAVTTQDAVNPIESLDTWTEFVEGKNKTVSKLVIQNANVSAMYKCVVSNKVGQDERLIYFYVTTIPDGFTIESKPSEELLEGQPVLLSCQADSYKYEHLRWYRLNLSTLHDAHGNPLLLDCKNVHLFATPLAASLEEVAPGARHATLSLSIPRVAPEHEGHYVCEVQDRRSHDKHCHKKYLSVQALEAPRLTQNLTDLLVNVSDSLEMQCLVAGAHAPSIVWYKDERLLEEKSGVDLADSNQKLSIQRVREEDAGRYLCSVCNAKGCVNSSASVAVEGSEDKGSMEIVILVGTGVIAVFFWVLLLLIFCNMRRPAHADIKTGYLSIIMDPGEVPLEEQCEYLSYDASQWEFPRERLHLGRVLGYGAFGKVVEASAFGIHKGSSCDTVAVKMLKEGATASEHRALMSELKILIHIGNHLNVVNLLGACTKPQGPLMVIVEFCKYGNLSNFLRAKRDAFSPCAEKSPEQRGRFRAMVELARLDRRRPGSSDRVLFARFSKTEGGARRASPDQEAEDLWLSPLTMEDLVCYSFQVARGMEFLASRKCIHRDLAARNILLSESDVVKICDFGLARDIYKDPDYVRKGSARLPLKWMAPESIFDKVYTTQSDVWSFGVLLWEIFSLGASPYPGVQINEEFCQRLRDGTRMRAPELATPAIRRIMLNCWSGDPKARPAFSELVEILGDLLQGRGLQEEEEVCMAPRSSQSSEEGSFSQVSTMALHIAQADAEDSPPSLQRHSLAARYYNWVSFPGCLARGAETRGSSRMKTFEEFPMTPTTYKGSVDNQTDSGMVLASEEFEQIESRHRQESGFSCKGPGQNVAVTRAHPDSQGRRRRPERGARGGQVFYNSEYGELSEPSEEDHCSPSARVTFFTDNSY
# [17] = biological target: Vascular endothelial growth factor receptor 3 (Homo sapiens) (UniProt P35916); conditions: at 1 µM
# [18] = biological target: Macrophage colony-stimulating factor 1 receptor (Homo sapiens) (UniProt P07333); conditions: at 0.1 µM
# Macrophage colony-stimulating factor 1 receptor (Homo sapiens), sequence (P07333 whole entry): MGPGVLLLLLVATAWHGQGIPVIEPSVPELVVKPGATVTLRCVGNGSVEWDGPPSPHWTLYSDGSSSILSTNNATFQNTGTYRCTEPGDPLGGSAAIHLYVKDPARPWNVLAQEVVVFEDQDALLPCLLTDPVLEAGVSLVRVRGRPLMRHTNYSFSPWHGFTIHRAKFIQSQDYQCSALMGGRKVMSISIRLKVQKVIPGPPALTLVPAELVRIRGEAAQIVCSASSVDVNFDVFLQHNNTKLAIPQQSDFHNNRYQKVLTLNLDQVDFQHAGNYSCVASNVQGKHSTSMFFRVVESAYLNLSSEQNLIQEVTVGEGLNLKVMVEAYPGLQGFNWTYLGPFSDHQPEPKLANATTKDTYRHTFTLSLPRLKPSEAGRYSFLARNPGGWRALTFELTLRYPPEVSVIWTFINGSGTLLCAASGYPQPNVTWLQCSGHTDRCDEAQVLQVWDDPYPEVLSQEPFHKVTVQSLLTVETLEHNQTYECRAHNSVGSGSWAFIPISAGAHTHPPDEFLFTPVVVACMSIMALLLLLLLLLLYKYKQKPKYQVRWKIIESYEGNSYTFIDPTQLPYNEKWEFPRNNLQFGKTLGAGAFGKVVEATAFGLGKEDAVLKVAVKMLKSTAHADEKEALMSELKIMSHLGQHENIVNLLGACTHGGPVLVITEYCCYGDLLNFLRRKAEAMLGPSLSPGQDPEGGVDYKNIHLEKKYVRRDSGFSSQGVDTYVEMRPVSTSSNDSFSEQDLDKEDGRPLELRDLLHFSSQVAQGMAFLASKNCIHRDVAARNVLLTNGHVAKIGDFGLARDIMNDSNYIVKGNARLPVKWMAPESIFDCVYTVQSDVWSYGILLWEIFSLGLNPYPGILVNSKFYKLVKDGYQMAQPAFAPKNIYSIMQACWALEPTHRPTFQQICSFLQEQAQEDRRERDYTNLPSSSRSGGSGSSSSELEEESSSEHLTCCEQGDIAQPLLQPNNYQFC
# [19] = biological target: Macrophage colony-stimulating factor 1 receptor (Homo sapiens) (UniProt P07333); conditions: at 1 µM
# [20] = biological target: Tyrosine-protein kinase Fyn (Homo sapiens) (UniProt P06241); conditions: at 0.1 µM
# Tyrosine-protein kinase Fyn (Homo sapiens), sequence (P06241 2-537 limits assumed): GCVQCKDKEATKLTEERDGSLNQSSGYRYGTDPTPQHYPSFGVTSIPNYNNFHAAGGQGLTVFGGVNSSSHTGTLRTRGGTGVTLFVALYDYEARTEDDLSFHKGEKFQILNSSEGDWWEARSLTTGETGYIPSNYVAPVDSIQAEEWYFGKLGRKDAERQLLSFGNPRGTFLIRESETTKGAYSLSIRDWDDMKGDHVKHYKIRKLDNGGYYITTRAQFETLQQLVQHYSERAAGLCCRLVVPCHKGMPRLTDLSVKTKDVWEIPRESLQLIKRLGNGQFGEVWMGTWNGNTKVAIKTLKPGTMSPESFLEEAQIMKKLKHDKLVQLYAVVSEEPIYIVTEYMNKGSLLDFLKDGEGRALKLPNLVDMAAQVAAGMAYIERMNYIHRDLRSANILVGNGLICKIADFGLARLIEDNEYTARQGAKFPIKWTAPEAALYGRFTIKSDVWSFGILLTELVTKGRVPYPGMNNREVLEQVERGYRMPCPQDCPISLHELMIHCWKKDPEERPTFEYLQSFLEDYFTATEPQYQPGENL
Structure (SMILES),inhibition [1] [%],inhibition [2] [%],inhibition [3] [%],inhibition [4] [%],inhibition [5] [%],inhibition [6] [%],inhibition [7] [%],inhibition [8] [%],inhibition [9] [%],inhibition [10] [%],inhibition [11] [%],inhibition [12] [%],inhibition [13] [%],inhibition [14] [%],inhibition [15] [%],inhibition [16] [%],inhibition [17] [%],inhibition [18] [%],inhibition [19] [%],inhibition [20] [%]
CS(=O)(=O)CCNCc1ccc(-c2ccc3ncnc(Nc4ccc(OCc5cccc(C(F)(F)F)c5)cc4)c3c2)o1,4.77,3.08,8.21,7.25,6.57,0.78,4.95,2.96,7.52,4.02,2.96,5.06,6.5,7.15,1.14,8.65,15.4,3.92,9.05,2.75
c1ccc(-c2n[nH]cc2-c2ccnc(-c3ccc(OCCn4ccnc4)cc3)c2)nc1,2.18,0.35,2.46,0.51,1.73,0.49,4.21,2.27,2.32,2.13,2.33,1.2,2.17,3.26,5.27,5.33,16.4,2.61,11.8,2.86
CNC(=O)c1ncccc1Nc1nc(Nc2cc3c(cc2OC)CCCN3C(=O)CN(C)C)nc2[nH]ccc12,10.1,0.87,2.58,4.37,3.89,2.87,-0.46,3.53,7.42,5.86,8.8,79.8,92.8,12.8,2.75,2.84,2.27,7.05,3.9,1.75
